Assay [1] deals with Cell division control protein 42 homolog (Homo sapiens) (UniProt P60953). The experiment in a line: activated mutant Cdc42 GTP-binding inhibitors, dose response, biochemical, multiplex bead flow cytometry, Bodipy-FL-GTP (AID 1333). (A flow cytometer gives signals particle by particle.)
For assay [2] the target is unchanged. The assay is described as follows: wildtype Cdc42 GTP-binding inhibitors, dose response, biochemical, multiplex bead flow cytometry, Bodipy-FL-GTP (AID 1334;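 active means fitted half-maximal concentration within the tested range, moderate curve steepness, significant signal drop, and little compound fluorescence or bead-linkage interference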). The settings on record: bead-based flow cytometry, Bodipy-FL-GTP binding to GST-Cdc42; at 100 µM (top of the series) unless noted.
The target in assay [3] is GTPase HRas (Homo sapiens) (UniProt P01112). The experiment in a line: inhibitors of GTP binding to wildtype Ras, dose response, biochemical, multiplex bead flow cytometry (AID 1335;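 active means fitted half-maximal concentration within 10 nM to 100 µM, steepness 0.5 to 2, significant signal drop, low assay interference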). The note with it: bead-based flow cytometry, Bodipy-GTP binding to GST-Ras; at 100 µM (top of the series) unless noted.
GTPase HRas (Homo sapiens), sequence (P01112 whole entry, looked up): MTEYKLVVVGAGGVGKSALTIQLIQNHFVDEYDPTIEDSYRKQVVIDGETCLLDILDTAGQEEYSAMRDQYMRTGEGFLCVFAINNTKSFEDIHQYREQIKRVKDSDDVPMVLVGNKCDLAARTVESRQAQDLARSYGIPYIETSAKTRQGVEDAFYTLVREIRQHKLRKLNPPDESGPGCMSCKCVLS
The test system of assay [4] is Ras-related protein Rab-7a (dog), GTP binding. The experiment in a line: Rab7 GTP binding inhibitors, potency, dose response, biochemical, wildtype, multiplex bead flow cytometry (AID 1336; call rule not given here).
The target in assay [5] is Ras-related C3 botulinum toxin substrate 1 (Homo sapiens) (UniProt P63000). The assay is described as follows: wildtype Rac1 GTP binding inhibitors, dose response, biochemical, multiplex bead flow cytometry (AID 1340;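 active means dose curve with midpoint inside tested range, moderate steepness, plateau gap beyond fit error, low compound glow and bead-link interference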). The note with it: GST-Rac1 beads, Bodipy-FL-GTP binding; at 100 µM (top of the series) unless noted.
In assay [6] the target is GTPase HRas (Homo sapiens) (UniProt P01112). The experiment in a line: activated Ras mutant GTP binding inhibitors, dose response, biochemical, multiplex bead flow cytometry (AID 1341;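 active means dose-response curve with midpoint inside the tested range, moderate steepness, significant amplitude and little compound fluorescence or bead-attachment interference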;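 further: GST-tagged constitutively activated Ras mutant immobilized on beads and multiplexed with other GTPases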).

For part of these data: Results with a measured potency or affinity are listed apart. Calls of active or inactive are those of the source.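 How the source made its calls, unless noted: active means fitted half-maximal concentration within the tested dose range, moderate curve steepness, a statistically real signal drop, and little compound fluorescence or tag-binding interference; inactive means the rest.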

Cell division control protein 42 homolog (Homo sapiens), sequence (P60953 whole entry, looked up): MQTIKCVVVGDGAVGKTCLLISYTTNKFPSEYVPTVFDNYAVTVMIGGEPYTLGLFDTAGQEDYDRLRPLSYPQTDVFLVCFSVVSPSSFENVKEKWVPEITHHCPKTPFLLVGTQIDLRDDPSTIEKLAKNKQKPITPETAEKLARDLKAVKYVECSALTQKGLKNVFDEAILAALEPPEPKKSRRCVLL

Consider `NC(=O)COC(=O)c1cccc2c1-c1ccccc1C2=O`, for which the molecule was classed as inactive in assay [1], in assay [4] and in assay [6]. The fluorescence, percent of control (lower = inhibition) in assay [2] came out at 33.4%. This molecule also came in with a GTP binding, percent of control in assay [3] of 75%. In assay [5], the GTP binding signal, raw median fluorescence (lower = inhibition) (MCF (arbitrary fluorescence units)) came out at 176.
Regarding `CSc1nc(Cc2ccccc2)cc(=O)[nH]1`, the result in assay [1], in assay [4] and in assay [6] was inactive. Also, the fluorescence, percent of control (lower = inhibition) in assay [2] was found to be 36.3%. This molecule gave a GTP binding, percent of control in assay [3] of 80.4%. This molecule also had a GTP binding signal, raw median fluorescence (lower = inhibition) (MCF (arbitrary fluorescence units)) in assay [5] of 273.
For the molecule `Oc1c(C(c2ccccn2)N2CCOCC2)ccc2cccnc12` (centres undefined), the result in assay [1], in assay [4] and in assay [6] was inactive. For the same molecule, the fluorescence, percent of control (lower = inhibition) in assay [2] worked out at 55.1%. For the same molecule, the GTP binding, percent of control in assay [3] stood at 70.9%. The molecule further returned a GTP binding signal, raw median fluorescence (lower = inhibition) (MCF (arbitrary fluorescence units)) in assay [5] of 0.
With `CCOc1cccc(/C(O)=C2/C(=O)C(=O)N(CCOC)C2c2ccncc2)c1` (centres undefined), the result in assay [1], in assay [4] and in assay [6] was inactive. Also, the fluorescence, percent of control (lower = inhibition) in assay [2] came out at 46.9%. This molecule also registered a GTP binding, percent of control in assay [3] of 57.7%. In assay [5], this molecule yielded a GTP binding signal, raw median fluorescence (lower = inhibition) (MCF (arbitrary fluorescence units)) of 0.
For the molecule `NOC(=O)c1cccnc1SCCc1ccccc1`, the call in assay [1], in assay [4] and in assay [6] was inactive. In addition, the fluorescence, percent of control (lower = inhibition) in assay [2] was 45.9%. In addition, the GTP binding, percent of control in assay [3] turned out to be 125%. Besides, the GTP binding signal, raw median fluorescence (lower = inhibition) (MCF (arbitrary fluorescence units)) in assay [5] came to 63.
Turning to `O=C(O)c1cccnc1SCc1ccccc1Cl`, the result in assay [1], in assay [4] and in assay [6] was inactive. Moreover, the fluorescence, percent of control (lower = inhibition) in assay [2] turned out to be 103%. The GTP binding, percent of control in assay [3] came out at 119%. Besides, the GTP binding signal, raw median fluorescence (lower = inhibition) (MCF (arbitrary fluorescence units)) in assay [5] came out at 88.1.
In the case of `Cc1ccc(C(C)C)c(OCc2ccccc2C(=O)O)c1`, the outcome in assay [1], in assay [4] and in assay [6] was inactive. Also, the fluorescence, percent of control (lower = inhibition) in assay [2] is 73.5%. Besides, the GTP binding, percent of control in assay [3] came to 87%. In assay [5], the GTP binding signal, raw median fluorescence (lower = inhibition) (MCF (arbitrary fluorescence units)) was 48.6.
On to `Cc1n[nH]c(=S)c2nn(-c3cccc(Cl)c3)c(C)c12`, for which the molecule was classed as inactive in assay [1], in assay [4] and in assay [6]. Moreover, the fluorescence, percent of control (lower = inhibition) in assay [2] came to 55.8%. Also, in assay [3], the GTP binding, percent of control amounted to 71.1%. Besides, the GTP binding signal, raw median fluorescence (lower = inhibition) (MCF (arbitrary fluorescence units)) in assay [5] is 217.
As for `O=C(O)c1ccccc1OCc1ccccc1Br`, the molecule was classed as inactive in assay [1], in assay [4] and in assay [6]. The fluorescence, percent of control (lower = inhibition) in assay [2] turned out to be 84.6%. Besides, the GTP binding, percent of control in assay [3] was 98%. For the same molecule, the GTP binding signal, raw median fluorescence (lower = inhibition) (MCF (arbitrary fluorescence units)) in assay [5] was determined as 65.5.
With `Cc1noc(C)c1COc1cccc(C(=O)NCc2ccccc2Cl)c1`, the result in assay [1], in assay [4] and in assay [6] was inactive. In assay [2], the fluorescence, percent of control (lower = inhibition) was 91.7%. This molecule came in with a GTP binding, percent of control in assay [3] of 163%. In assay [5], this molecule had a GTP binding signal, raw median fluorescence (lower = inhibition) (MCF (arbitrary fluorescence units)) of 186.
With `COc1cc(/C=C2/SC(=Nc3ccc(O)cc3)NC2=O)cc(OC)c1O`, the call in assay [1], in assay [4] and in assay [6] was inactive. Also, the fluorescence, percent of control (lower = inhibition) in assay [2] was 39.8%. In assay [3], this molecule came in with a GTP binding, percent of control of 84.1%. The molecule further registered a GTP binding signal, raw median fluorescence (lower = inhibition) (MCF (arbitrary fluorescence units)) in assay [5] of 231.
`CCOc1ccc(Cn2c3ccc(OC)cc3c3nc4ccccc4nc32)cc1`: the molecule was classed as inactive in assay [1], in assay [4] and in assay [6]. Moreover, the fluorescence, percent of control (lower = inhibition) in assay [2] was found to be 114% [at 33.3 µM]. Further, the GTP binding, percent of control in assay [3] stood at 127% [at 33.3 µM]. In assay [5], this molecule had a GTP binding signal, raw median fluorescence (lower = inhibition) (MCF (arbitrary fluorescence units)) of 242.
Take `CCOc1ccc(NCc2ccccc2OCc2cccc(F)c2)cc1`: the result in assay [1], in assay [4] and in assay [6] was inactive. The fluorescence, percent of control (lower = inhibition) in assay [2] came to 69.4%. In addition, the GTP binding, percent of control in assay [3] is 68.1%. For the same molecule, the GTP binding signal, raw median fluorescence (lower = inhibition) (MCF (arbitrary fluorescence units)) in assay [5] stood at 0.
In the case of `COc1ccc(OC)c(CCNCc2ccc(C(=O)O)s2)c1`, the outcome in assay [1], in assay [4] and in assay [6] was inactive. In addition, the fluorescence, percent of control (lower = inhibition) in assay [2] stood at 58.4%. Further, in assay [3], the GTP binding, percent of control turned out to be 82.2%. The GTP binding signal, raw median fluorescence (lower = inhibition) (MCF (arbitrary fluorescence units)) in assay [5] turned out to be 35.9.

(Values after PubChem BioAssay.)
